The whole screen tested about 1,400 compounds, of which about 600 (43%) were called active. The set was probably picked from earlier hits. A selection follows. A number with no mark means an inactive call. No stated cut-off is given here; in the data, active means inhibition above about 17%; inactive means the rest.
The molecules below were run on methionyl-tRNA synthetase (Trypanosoma brucei brucei) (assay: T. brucei MetRS inhibitors, orthogonal assay for T. brucei MetRS inhibitor project, biochemical, fluorescence polarization (AID 651607;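 further: 0% = vehicle wells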)). Details: purified T. brucei MetRS, at 11.9 µM, active compounds read high.
`O=C(CC(=O)Nc1ccc(Cl)c(Cl)c1)N/N=C/c1ccc(O)cc1` was tested, and the inhibition was 30.8% (active). For `COc1ccc(OCC(O)CNC(=O)Nc2ccc(Cl)cc2)cc1` (stereo not drawn), the inhibition was 51% (active). `CN(C(=O)CSc1nnc(Nc2ccccc2)s1)C1CCS(=O)(=O)C1` (stereo not drawn) showed an inhibition of -4.02%. Molecule `S=c1[nH]nc(CSCc2ccc(Cl)cc2Cl)n1-c1ccccc1` has an inhibition of 2.4%. With `Cc1ccc(-c2cnc(C(O)c3cc(Cl)cc(Cl)c3)[nH]2)cc1` (stereo not drawn) the inhibition was 43.7% (active). `O=C(CSCC(=O)Nc1cccc([N+](=O)[O-])c1)Nc1ccccc1` was tested, and the inhibition was 8.38%. For `O=C(NNc1cc(Cl)cc(Cl)c1)c1c(F)cccc1Cl`, the inhibition was 37.3% (active). For `COc1ccccc1-n1c(SCC(=O)Nc2ccc(Cl)cc2)nc(O)c(Cc2ccccc2)c1=O`, the inhibition was 57.9% (active). For `CCO[C@@H]1OC(C(=O)NCc2nc3ccccc3[nH]2)=C[C@H](C2CCCCC2)[C@H]1CCCO`, the inhibition was 17.2% (active). For `Cc1ccc(NC(=O)C(C)c2cccc(C(=O)c3ccccc3)c2)cc1` (stereo not drawn), the inhibition was 65.3% (active). Molecule `O=C(/C(=N\O)n1cncn1)c1ccc(Br)cc1Br` has an inhibition of 4.41%. `O=C(NNC(=O)c1ccc(-n2cncn2)c([N+](=O)[O-])c1)c1ccccc1` was tested, and the inhibition was 32% (active). In the case of `CC(=O)c1ccc(NC(=O)c2ccc(-n3cncn3)c([N+](=O)[O-])c2)cc1`, the inhibition was 50.4% (active). In the case of `O=C(Cc1ccc(S(=O)(=O)N2CCOCC2)s1)Nc1ccc(Br)c(C(F)(F)F)c1`, the inhibition was 27.2% (active). With `CCN1CCCC1CNc1ncnc2c1[nH]c1ccc(F)cc12` (stereo not drawn) the inhibition was 31.6% (active). `OCCNc1nc2ccccc2n1-c1ncnc2sc3c(c12)CCC3` showed an inhibition of 12.1%. `Cn1c(CCCOc2ccc(Cl)cc2Cl)n[nH]c1=S` showed an inhibition of 11.9%. In the case of `CCCCN(C)Cc1c(C)[nH]c2ccc(Cl)cc2c1=O`, the inhibition was 39.9% (active). Work on `O=C(Nc1cccc([N+](=O)[O-])c1)N1CCc2ccccc2C1` yielded an inhibition of 11.1%. With `CCCCN1C[C@H](c2ccc(Br)cc2)[C@@H](CC(=O)Nc2ccc(Br)cc2)C1=O` the inhibition was 33.1% (active). Molecule `CCCCCCCC[n+]1cccc(C(=O)N2c3c(nc(N)[nH]c3=O)NC(C)C2C)c1` (stereo not drawn) has an inhibition of 13.1%. For `O=C(NCC(O)c1nc2ccccc2[nH]1)c1ccc(Br)cc1` (stereo not drawn), the inhibition was 17.1% (active). `c1ccc(CN=C2Nc3ccccc3CS2)nc1` was tested, and the inhibition was 5.74%. Work on `O=S(=O)(NCc1ccc(Cl)cc1Cl)c1cccs1` yielded an inhibition of 13.7%. In the case of `CC(=N\NC(=O)c1cc(Br)ccc1O)/C(=N/O)C(=O)Nc1ccccc1`, the inhibition was 4.72%. In the case of `O=C1CCCN1CCCNc1ncnc2c1[nH]c1ccccc12`, the inhibition was 28.8% (active). In the case of `O=C(NCCN1CCOCC1)c1ccccc1N1C(=O)[C@@H]2Cc3c([nH]c4ccccc34)C(c3cccc(Cl)c3)N2C1=O` (stereo partly drawn), the inhibition was 13.3%. `Cc1ccccc1OCC(=O)NNC(=O)c1ccc(-n2cncn2)c([N+](=O)[O-])c1` showed an inhibition of 11.1%. With `Clc1ccccc1SCc1nc2ccccc2[nH]1` the inhibition was -1.51%. In the case of `COc1ccc(CCn2ccc(O)c(Cc3ccc(Cl)cc3Cl)c2=O)cc1OC`, the inhibition was 2.44%. For `Cc1ccc(N2C(=O)CC(NCc3ccc4c(c3)OCO4)C2=O)cc1Cl` (stereo not drawn), the inhibition was 55.8% (active). In the case of `COc1ccc(NC(=O)C(NC(C)=O)C(=O)NCc2ccccc2Cl)cc1` (stereo not drawn), the inhibition was 1.33%. With `Cc1cc(C)cc(NC(=O)N(C)Cc2ccccc2)c1` the inhibition was 4.52%. With `COC(=O)/C(=C\Nc1ccccc1)NC(=O)c1ccc(Cl)cc1Cl` the inhibition was 59.6% (active). With `OC(c1cc(Cl)cc(Cl)c1)c1ncc(-c2ccccc2C(F)(F)F)[nH]1` (stereo not drawn) the inhibition was 58.3% (active). Work on `O=[N+]([O-])c1ccc(N2CCN(c3ccc(O)cc3)CC2)c(Cl)c1` yielded an inhibition of 8.79%. For `CSc1nsc(NC(=O)Nc2ccccc2)n1`, the inhibition was 18.2% (active). In the case of `NS(=O)(=O)c1ccc(CCNC(=O)Nc2ccc(Cl)cc2)cc1`, the inhibition was 21.5% (active). With `O=C(Nc1ccc(S(=O)(=O)Nc2ncccn2)cc1)c1cncc(Br)c1` the inhibition was -0.88%. With `O=C(Nc1ccccc1)Nc1nnc(COc2ccccc2F)s1` the inhibition was 23.8% (active). For `O=C(OCc1nc2ccccc2[nH]1)C1CCCCC1`, the inhibition was 9.3%. `NC1=NC(=O)S/C1=C\c1ccc(O)cc1` gave an inhibition of 16%. In the case of `Cc1ccc(S(=O)(=O)c2c[nH]c3ccc(Cl)cc3c2=O)cc1`, the inhibition was 60.6% (active). With `Cc1ccc(CNC(=O)CSc2nnc3c(n2)[nH]c2ccc(F)cc23)cc1` the inhibition was 51.8% (active). `COc1ccc(-c2[nH]ncc2/C=N/NC(=O)c2cc(Br)ccc2O)c(OC)c1` showed an inhibition of 15.2%. `O=C(O)c1ccc(NS(=O)(=O)c2ccc3c(c2)C(=O)c2cc(S(=O)(=O)Nc4ccc(C(=O)O)cc4)ccc2-3)cc1` was tested, and the inhibition was 1%. `Cc1ccc(S(=O)(=O)c2c[nH]c3ccc(C)cc3c2=O)cc1` was tested, and the inhibition was 20.1% (active). With `O=C(Cn1c2[n+](c3ccc(C(F)(F)F)cc31)CCCCC2)Nc1c(F)cccc1F` the inhibition was 9.23%. `O=C(CSc1nc2ccccc2[nH]1)N/N=C/C=C\c1ccccc1[N+](=O)[O-]` was tested, and the inhibition was 12.7%. With `O=C(O)CCn1c(O)c(C=C2N=c3ccccc3=N2)sc1=S` the inhibition was 17.1% (active). `Oc1[nH]c2ccc(Br)cc2c1N=Nc1nn[nH]n1` gave an inhibition of 13.7%. For `CCCCCn1nnnc1-c1nc2cc3ccccc3cc2[nH]c1=O`, the inhibition was 24.4% (active). In the case of `Cc1c(CN2CCC(CO)(CCOc3ccccc3)CC2)[nH]c2ccc(Cl)cc12`, the inhibition was 20.1% (active). In the case of `O=S(=O)(c1ccc(Br)cc1)N1CCC(c2nc3ccccc3[nH]2)CC1`, the inhibition was 4.17%. For `CC(C)(C)c1ccc(/C=C2\SC(=O)N=C2N)cc1`, the inhibition was 22.6% (active). `CN(C(=O)CSc1nnc(-c2c[nH]c3ccccc23)o1)C1CCS(=O)(=O)C1` (stereo not drawn) gave an inhibition of 15.7%. For `Cc1ccc(S(=O)(=O)N(C)C)cc1NC(=O)c1ccc(-n2cncn2)c([N+](=O)[O-])c1`, the inhibition was 34.4% (active). With `CC(C)OCCCNc1ncnc2c1[nH]c1ccc(F)cc12` the inhibition was 80.6% (active). For `c1ccc2cc3[nH]c(CN4CCCCC4)nc3cc2c1`, the inhibition was 3.4%. With `Fc1ccc(NC(=S)N2CCc3[nH]c4ccccc4c3C2)cc1` the inhibition was 18.4% (active). In the case of `COC(=O)CN1C(=S)N(c2ccccc2)C(=O)C1CC(=O)Nc1ccc(Cl)cc1` (stereo not drawn), the inhibition was 15%. `O=C(Cn1c(NCCO)nc2ccccc21)c1ccc(Cl)cc1Cl` gave an inhibition of -2.79%. In the case of `O=C(NCc1cccc(CNC(=O)Nc2cccc(O)c2)c1)Nc1cccc(O)c1`, the inhibition was 8.48%. `Cc1ccc(O)c(CNc2nc3ccccc3[nH]2)c1` was tested, and the inhibition was 77.9% (active). With `c1ccc2cc3c(NCCN4CCOCC4)ccnc3cc2c1` the inhibition was 25.4% (active). With `CCN(CC)C(=O)C(=O)c1cn(CC(=O)NCc2ccc3c(c2)OCO3)c2ccccc12` the inhibition was 50.9% (active). In the case of `Clc1ccc(-c2cc(C3CCNCC3)[nH]n2)c(Cl)c1`, the inhibition was 21.7% (active). Work on `O=C(Nc1ccc(Cl)cc1)N1CCc2[nH]c3ccccc3c2C1` yielded an inhibition of 8.86%.

— PubChem BioAssay AID651607 (The Scripps Research Institute Molecular Screening Center, 2012)
